In PubChem BioAssay one finds remaining NAD and luciferase signal data, which are given here for 39 compounds.

Molecules are shown by their SMILES. A number with no mark means an inactive call.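 How the source made its calls, unless noted: active means luciferase signal above three times the same-plate solvent-only control wells; inactive means the rest.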

Chain of Mitogen-activated protein kinase 7 (Homo sapiens) (Q13164 whole entry, looked up, the tested form may be a part): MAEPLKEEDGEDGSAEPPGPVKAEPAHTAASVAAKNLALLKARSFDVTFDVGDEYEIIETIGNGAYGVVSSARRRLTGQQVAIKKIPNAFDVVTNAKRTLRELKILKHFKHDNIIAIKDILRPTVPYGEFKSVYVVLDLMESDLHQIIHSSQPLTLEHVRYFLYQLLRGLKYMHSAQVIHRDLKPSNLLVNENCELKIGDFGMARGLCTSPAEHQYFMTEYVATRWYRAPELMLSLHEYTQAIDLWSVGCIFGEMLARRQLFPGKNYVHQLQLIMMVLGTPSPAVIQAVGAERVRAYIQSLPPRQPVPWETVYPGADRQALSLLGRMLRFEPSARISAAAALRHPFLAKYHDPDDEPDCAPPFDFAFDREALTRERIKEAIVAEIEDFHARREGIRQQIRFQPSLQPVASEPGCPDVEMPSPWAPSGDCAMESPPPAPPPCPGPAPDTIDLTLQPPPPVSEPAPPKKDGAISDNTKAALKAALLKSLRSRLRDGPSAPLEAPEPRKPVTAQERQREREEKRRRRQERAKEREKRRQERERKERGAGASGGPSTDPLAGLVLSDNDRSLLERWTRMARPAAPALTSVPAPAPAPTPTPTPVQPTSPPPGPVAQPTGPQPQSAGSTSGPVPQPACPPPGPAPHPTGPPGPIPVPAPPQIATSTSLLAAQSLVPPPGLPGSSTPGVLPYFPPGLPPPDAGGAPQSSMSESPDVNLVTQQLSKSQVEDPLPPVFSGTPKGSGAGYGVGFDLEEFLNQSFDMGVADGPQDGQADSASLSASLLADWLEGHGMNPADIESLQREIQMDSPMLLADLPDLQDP

For the first assay, the target named is NAD(+) hydrolase SARM1 (Homo sapiens) (UniProt Q6SZW1). The experiment in a line: blocking NAD cleavage by SARM1 SAM-TIR – cell lysate, NAD-Glo luminescence (AID 1508614;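 active means compound whose remaining NAD level is above about 45 nM, limit read from the data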;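 further: higher remaining NAD means stronger inhibition of SARM1 NADase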). The conditions noted are these: SAM-TIR HEK293T lysate NADase, at 1 µM, hits give high values.
Chain of NAD(+) hydrolase SARM1 (Homo sapiens) (Q6SZW1 whole entry, looked up): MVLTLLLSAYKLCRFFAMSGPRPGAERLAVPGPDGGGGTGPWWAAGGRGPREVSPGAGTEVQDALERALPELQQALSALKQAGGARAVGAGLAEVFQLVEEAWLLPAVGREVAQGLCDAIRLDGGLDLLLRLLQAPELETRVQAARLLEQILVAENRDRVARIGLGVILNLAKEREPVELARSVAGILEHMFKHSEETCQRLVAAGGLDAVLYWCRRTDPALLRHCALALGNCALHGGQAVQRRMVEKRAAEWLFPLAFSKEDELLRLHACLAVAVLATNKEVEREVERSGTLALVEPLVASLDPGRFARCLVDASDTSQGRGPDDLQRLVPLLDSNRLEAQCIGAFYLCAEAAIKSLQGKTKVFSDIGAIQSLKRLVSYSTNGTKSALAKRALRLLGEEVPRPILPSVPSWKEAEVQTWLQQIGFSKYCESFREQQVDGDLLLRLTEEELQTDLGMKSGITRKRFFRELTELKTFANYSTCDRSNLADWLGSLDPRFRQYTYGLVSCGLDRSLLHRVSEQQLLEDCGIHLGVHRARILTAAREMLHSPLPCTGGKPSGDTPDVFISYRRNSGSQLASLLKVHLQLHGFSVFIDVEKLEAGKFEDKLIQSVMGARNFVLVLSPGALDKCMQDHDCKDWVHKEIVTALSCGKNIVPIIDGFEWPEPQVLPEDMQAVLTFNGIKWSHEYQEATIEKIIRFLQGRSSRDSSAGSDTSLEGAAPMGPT
`COc1ccc(O)c(C(C)(C)C)c1`: the remaining NAD is 10 nM.
Still for that read-out and setting: to `CC[C@H]1[C@@H]2C[C@H]3[C@@H]4N(C)c5ccccc5[C@]45C[C@@H]([C@H]2[C@H]5O)N3[C@@H]1O` belongs 10 nM.
In the case of `OC[C@@H](O)[C@H]1O[C@@H]2O[C@H](C(Cl)(Cl)Cl)O[C@@H]2[C@H]1O`, the remaining NAD was 10 nM.
Turning to `CC[C@@H](c1cccc(O)c1)[C@@H](C)CN(C)C`, the remaining NAD is 10 nM.
Same read-out and setting: then `C=C[C@H]1CN2CC[C@H]1C[C@H]2[C@H](OC(=O)OCC)c1ccnc2ccc(OC)cc12`, with 10 nM; and `CC(=O)[C@H]1CC[C@H]2[C@@H]3CC[C@@H]4C[C@H](O)CC[C@]4(C)[C@H]3CC[C@]12C`, with 10 nM.
On the same count and under the same terms, to `O=C(NN=Cc1ccc([N+](=O)[O-])o1)c1cc([N+](=O)[O-])cc([N+](=O)[O-])c1O` belongs 10 nM; to `CC(N)C(O)c1ccccc1` (configuration not stated), 10 nM.
Turning to `CCN1C[C@]2(COC)[C@H](O)C[C@H](OC)[C@]34C1[C@H]([C@H](OC)[C@H]23)[C@]1(OC(C)=O)[C@H]2[C@@H](OC(=O)c3ccccc3)[C@](O)(C[C@H]24)[C@@H](OC)[C@@H]1O`, the remaining NAD was 10 nM.
On to `C[N+]1([O-])[C@@H]2CC[C@H]1CC(OC(=O)C(CO)c1ccccc1)C2` (some centres not stated), for which the remaining NAD was 10 nM.
On the same count and under the same terms, then `C=CCNCCCCCCCCCC` (tested in a mixture with another compound), with 10 nM; and `CN1C2CC(OC(=O)C(CO)c3ccccc3)CC1C(O)C2` (configuration not stated), with 10 nM.
On the same count and under the same terms, then `O=c1nc(O)n(Cl)c(=O)n1Cl`, with 10 nM; and `NC(=O)C[S@@](=O)C(c1ccccc1)c1ccccc1`, with 10 nM.

The next assay addresses Mitogen-activated protein kinase 7 (Homo sapiens) (UniProt Q13164). The experiment in a line: Gal4-ERK5 driven luciferase induction – cell-based, HTS, primary screen (AID 1508626).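 Further: luciferase driven by Gal4-ERK5 fusion binding five Gal4 sites before minimal TATA.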 The conditions noted are these: HeLa Gal4-ERK5 transactivation, 18 h, at 5 µM, hits give high values.
For `CC[C@H]1[C@@H]2C[C@H]3[C@@H]4N(C)c5ccccc5[C@]45C[C@@H]([C@H]2[C@H]5O)N3[C@@H]1O`, the luciferase signal was 116 AU.
Take `CC(C)c1cc2c(c(O)c1O)[C@@]1(C(=O)O)CCCC(C)(C)[C@@H]1CC2`: the luciferase signal is 52 AU.
On the same count and under the same terms, then `CC(=O)OC1C[C@@]2(C)[C@H](c3ccoc3)C[C@H]3O[C@]32[C@]2(C)C(=O)C(O)=C3C(C)(C)C(=O)C=C[C@]3(C)C12` (some centres not stated), with 12 AU.
Still for that read-out and setting: then `C=C[C@H]1CN2CC[C@H]1C[C@H]2[C@H](OC(=O)OCC)c1ccnc2ccc(OC)cc12`, with 28 AU; and `COC1=C[C@]23CCCN2CCc2cc4c(cc2[C@@H]3[C@@H]1O)OCO4`, with 56 AU; and `C[N+]12CC[C@@]34c5ccccc5N5C(=O)CC6OCC=C(C1)[C@H](CC32)[C@@H]6C54` (some centres not stated), with 140 AU.
Still for that read-out and setting: to `CN[C@@H]1[C@@H](O)[C@@H](O[C@@H]2[C@@H](O)[C@H](O[C@H]3O[C@H]([C@@H](C)O)[C@@H](O)[C@H](O)[C@H]3N)[C@@H](N)C[C@H]2N)OC[C@]1(C)O` belongs 52 AU.
For `COC(=O)C1=CO[C@@H](C)[C@@H]2CN3CC[C@@]4(C(=O)Nc5ccccc54)[C@@H]3C[C@H]12`, the luciferase signal is 24 AU.
Still for that read-out and setting: then `CC(C)[C@@H]1NC(=O)[C@H](C)OC(=O)[C@@H](C(C)C)NC(=O)[C@@H](C(C)C)OC(=O)[C@H](C(C)C)NC(=O)[C@H](C)OC(=O)[C@@H](C(C)C)NC(=O)[C@@H](C(C)C)OC(=O)[C@H](C(C)C)NC(=O)[C@H](C)OC(=O)[C@@H](C(C)C)NC(=O)[C@@H](C(C)C)OC1=O`, with 36 AU; and `CC(=O)O[C@@H]1[C@H]2CC[C@H]3[C@@](C)(O)[C@@H]4C[C@H](O)C(C)(C)[C@@]4(O)[C@@H](O)C[C@@]13C[C@@]2(C)O`, with 32 AU; and `CC(=O)O[C@H]1C(=O)[C@@]2(C)[C@H]([C@H](OC(=O)c3ccccc3)[C@]3(O)C[C@H](O)C(C)=C1C3(C)C)[C@]1(OC(C)=O)CO[C@@H]1C[C@@H]2O`, with 136 AU.
Same read-out and setting: then `CCC(C)C(=O)OC1C[C@@]2(C)[C@H](c3ccoc3)OC(=O)CC23OC2(C)OC34C(OC(=O)C(C)C)[C@@]3(O)[C@@H](OC(=O)C5(C)OC5C)[C@@]5(C)C[C@]3(O)[C@@](C)([C@H]5CC(=O)OC)C14O2` (some centres not stated), with 44 AU.
Same read-out and setting: to `C[C@@H]1CC[C@@]2(OC1)O[C@H]1[C@@H](O)[C@H]3[C@@H]4CC[C@H]5C[C@@H](O[C@@H]6O[C@H](CO)[C@H](O[C@@H]7O[C@H](CO)[C@@H](O)[C@H](O[C@@H]8OC[C@@H](O)[C@H](O)[C@H]8O)[C@H]7O[C@@H]7O[C@H](CO)[C@H](O)[C@H](O[C@@H]8O[C@H](CO)[C@@H](O)[C@H](O)[C@H]8O)[C@H]7O)[C@H](O)[C@H]6O)[C@H](O)C[C@]5(C)[C@H]4CC[C@]3(C)[C@H]1[C@@H]2C` belongs 48 AU; to `CCN1C[C@]2(COC)[C@H](O)C[C@H](OC)[C@]34C1[C@H]([C@H](OC)[C@H]23)[C@]1(OC(C)=O)[C@H]2[C@@H](OC(=O)c3ccccc3)[C@](O)(C[C@H]24)[C@@H](OC)[C@@H]1O`, 16 AU; to `COC(=O)C1=CO[C@@H](C)[C@@H]2CN3CC[C@@]4(C(=O)Nc5ccccc54)[C@H]3C[C@H]12`, 32 AU.
For `C[C@]12CCC(=O)C[C@@H]1CC[C@@H]1[C@@H]2CC[C@]2(C)C(=O)CC[C@@H]12`, the luciferase signal was 68 AU.
Same read-out and setting: to `CN1[C@H]2C[C@H](OC(=O)[C@H](CO)c3ccccc3)C[C@@H]1[C@@H](O)C2` belongs 56 AU; to `CC(=O)O[C@H]1[C@H]2[C@@H](OC(=O)Cc3ccccc3)[C@@H](C)C[C@]2(OC(C)=O)C(=O)/C(C)=C/[C@@H]2[C@H](CC[C@@]13CO3)C2(C)C`, 56 AU; to `CC(=O)OC1CCC2(C)C(CCC3C2CCC2(C)C(C4=CC(=O)OC4)C(OC(C)=O)CC32O)C1` (configuration not stated), 16 AU.
Still for that read-out and setting: to `CC[C@@H](C)C(=O)O[C@H]1[C@H](O)[C@H]2[C@@H](CN3C[C@@H](C)CC[C@H]3[C@@]2(C)O)[C@@H]2C[C@]34O[C@]5(O)[C@@H](OC(=O)[C@](C)(O)[C@@H](C)O)CC[C@@]3(C)[C@@H]5[C@@H](OC(C)=O)[C@@H](OC(C)=O)[C@H]4[C@@]21O` belongs 88 AU.
Still for that read-out and setting: then `CN(CC[C@H](N)CC(=O)N[C@H]1C=C[C@H](n2ccc(N)nc2=O)O[C@@H]1C(=O)O)C(=N)N`, with 80 AU; and `C[C@@H]1O[C@@H](O[C@H]2CC[C@]3(C=O)[C@H]4CC[C@]5(C)[C@@H](C6=CC(=O)OC6)CC[C@]5(O)[C@@H]4CC[C@]3(O)C2)[C@H](O)[C@H](O)[C@H]1O`, with 4 AU; and `CC(=O)O[C@@H]1CC[C@@]2(C)[C@@H](CC[C@@H]3[C@@H]2CC[C@]2(C)C(=O)CC[C@@H]32)C1`, with 28 AU.
Consider `CC[C@]12C=CCN3CC[C@@]4(c5ccc(OC)cc5N(C)[C@H]4[C@@](O)(C(=O)OC)[C@@H]1OC(C)=O)[C@@H]32`, for which the luciferase signal is 44 AU.
Regarding `COc1cc([C@@H]2c3cc4c(cc3[C@@H](O)[C@H]3COC(=O)[C@H]23)OCO4)cc(OC)c1O`, the luciferase signal is 72 AU.
The same measure, in the same setting: then `CCN1C[C@]2(OC(=O)c3ccccc3NC(C)=O)CC[C@H](OC)[C@]34C1[C@H](C[C@H]23)[C@@]1(O)C[C@H](OC)[C@H]2C[C@@H]4[C@]1(O)[C@H]2OC`, with 84 AU; and `CC(=O)[C@H]1CC[C@H]2[C@@H]3CC[C@H]4C[C@H](O)CC[C@]4(C)[C@H]3CC[C@]12C`, with 24 AU; and `CC(=O)OCC1=C(C(=O)O)N2C(=O)[C@@H](NC(=O)CCCC(N)C(=O)O)[C@H]2SC1` (some centres not stated), with 56 AU.
